From PubChem BioAssay AID1645855 (Buhrlage Lab, Dana-Farber Cancer Institute and Novartis …, 2021) come the findings set out here.

Out of some 47,000 compounds screened, about 3,100 (6.6%) were called active. Rule as the data show it: active = inhibition above about 30%; inactive = the rest. Many of the other results were omitted from the sample, so actives are more common in it than they were.

The experiment deals with Ubiquitin carboxyl-terminal hydrolase 17-like protein 5 (Homo sapiens) (UniProt A8MUK1). Nature of the experiment: inhibitors of human USP17 deubiquitinase (AID 1645855). The following applies: purified USP17, Ub-rhodamine cleavage fluorescence, 3 h; at 50 µM; active compounds read high.
Sequence of Ubiquitin carboxyl-terminal hydrolase 17-like protein 5 (Homo sapiens) (A8MUK1 whole entry, looked up): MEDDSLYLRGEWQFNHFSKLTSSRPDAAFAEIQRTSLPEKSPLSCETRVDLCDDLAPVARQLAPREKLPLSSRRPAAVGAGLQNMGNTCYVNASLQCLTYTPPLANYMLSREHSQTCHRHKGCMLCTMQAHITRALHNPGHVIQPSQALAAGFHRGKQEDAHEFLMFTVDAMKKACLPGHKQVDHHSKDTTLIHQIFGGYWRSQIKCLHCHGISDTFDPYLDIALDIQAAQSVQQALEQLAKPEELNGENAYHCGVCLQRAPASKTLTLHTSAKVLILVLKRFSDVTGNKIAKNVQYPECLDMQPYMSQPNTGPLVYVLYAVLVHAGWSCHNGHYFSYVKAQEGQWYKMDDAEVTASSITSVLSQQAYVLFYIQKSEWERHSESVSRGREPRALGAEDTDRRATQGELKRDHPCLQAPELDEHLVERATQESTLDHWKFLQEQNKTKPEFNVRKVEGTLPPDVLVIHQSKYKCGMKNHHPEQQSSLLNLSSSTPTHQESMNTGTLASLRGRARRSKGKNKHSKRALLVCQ
For orientation: inhibition means the drop in the measured response relative to a control, in per cent. For the compound `COc1ccccc1CNC(=O)C1CCN(S(C)(=O)=O)c2ccccc2O1` (stereo unspecified), the inhibition was 1.45% (inactive). The figure for `N#Cc1ccc(OCC(=O)Nc2ccccc2N2CCCCC2)cc1` is 8.45% (inactive); for `CCc1nc(SCC(=O)Nc2cccc3ccccc23)c2oc3ccccc3c2n1` it is 30.1% (active). The figure for `COc1ccc2c(Sc3ccccc3)c(C(=O)NCc3ccc4c(c3)OCO4)[nH]c2c1` is -5.49% (inactive); for `CCOc1ccc(C(=O)C[n+]2cc(-c3ccccc3)n3c2CCC3)cc1` it is 3.07% (inactive). On to `CC1(C(=O)NCc2cccc(Cl)c2)Oc2cccnc2NC1=O` (stereo unspecified), for which the inhibition was -7.83% (inactive). Then `COCCCn1c(=O)c2ccccc2n(Cc2nc(-c3ccccc3)no2)c1=O`, with -3.49% (inactive); and `Cc1cc(N2CCCC2)ccc1CN1CCCC(c2nnc3n2CCNCC3)C1` (stereo unspecified), with -63.9% (inactive); and `CCNC(=O)c1cccc(Nc2c(-c3ccc(Cl)cc3)nc3cnccn23)c1`, with -21.3% (inactive). Take `CC1CCC(NC(=O)Cn2c(=O)[nH]c3ccccc3c2=O)CC1` (stereo unspecified): the inhibition was 41.5% (active). As for `CC(=O)N1CC2(CCN(C(=O)c3ccncc3)CC2)Nc2ccccc21`, the inhibition is -3.13% (inactive).

In the case of `CC(=O)N1CCN(c2cc(N3CCCCC3)nc(C)n2)CC1`, the inhibition is -36.6% (inactive). Take `Cc1ccc(F)cc1NC(=O)CN(C)Cc1ccc2c(c1)OCO2`: the inhibition is 1.53% (inactive). Then `CC/C=C\[C@@H]1O[C@H]1C1=C(C)C(=O)C2(O1)C(=O)NC(OC)(C(=O)c1ccccc1)C2O` (stereo partly specified), with -4.56% (inactive); and `CC(C)c1nnc(NC(=O)C2CC(=O)N(CCc3ccc(F)cc3)C2)s1` (stereo unspecified), with 5.74% (inactive); and `CCN(CC)c1ccc(NC(=O)Nc2ccc(OCc3ccccc3)cc2)cc1`, with 7.88% (inactive). Then `Cc1csc(C2(NC(=O)Cc3cc(C)on3)CCCC2)n1`, with 31.4% (active); and `COc1ccccc1NC(=O)C1=C(C)Nc2ncnn2C1c1ccc(C)o1` (stereo unspecified), with 0.179% (inactive); and `CCCNC(=O)c1ccc(Nc2cc(C)nc3nc(-c4cccnc4)nn23)cc1`, with 7.85% (inactive).

As for `O=C(O)COc1ccccc1C(c1c[nH]c2ccccc12)c1c[nH]c2ccccc12`, the inhibition was -15.6% (inactive).

As to `Cc1nn(-c2cccc(F)c2)c2c1c(C)c(CCC(=O)NCc1ccccn1)c(=O)n2C`, the inhibition is 32.6% (active). The figure for `COc1ccccc1NC(=O)c1cccc(S(=O)(=O)N2CCc3ccccc32)c1` is -7.94% (inactive); for `Cc1ccc(CNC(=O)c2ccc(-c3cccnc3)nc2)cc1` it is 9.44% (inactive); for `COc1cccc(-n2nnc(-c3nnc(-c4ccccc4)o3)c2C)c1` it is 54.7% (active). In the case of `CCC(C)Cc1ccc2c(c1O)C(=O)OC(CC(\C=C/C=C\C=C\c1coc(CC(O)C(C)C(O)CC)n1)OC)C2` (stereo unspecified), the inhibition is 14.5% (inactive).

On to `O=C(c1cnn(-c2ccc(Cl)cc2)n1)c1cccs1`, for which the inhibition is 29.5% (inactive). As to `CS(=O)(=O)c1cnc(N2CCCCC2)nc1C1CCN(C(=O)CCc2ccco2)CC1`, the inhibition was 5.15% (inactive). Consider `COc1cc2c(cc1OC)CN(C(=O)c1cc(=O)c3ccccc3o1)CC2`, for which the inhibition was 8.62% (inactive). In the case of `O=C(NCc1ccc2c(c1)OCO2)C1=CCN(Cc2ccccc2)CC1`, the inhibition was -28.1% (inactive). Regarding `COc1ccccc1CC(=O)N1C[C@@H]2C[C@H]1C[C@@H]2NC(=O)c1ccccc1`, the inhibition is 15.2% (inactive).

For `O=C(Cn1cccc(-c2nc(-c3ccccc3)no2)c1=O)Nc1ccccc1F`, the inhibition was 33% (active). Take `O=C(COC(=O)c1ccc(F)c(S(=O)(=O)N2CCOCC2)c1)NCc1ccc2c(c1)OCO2`: the inhibition is 16.1% (inactive). Regarding `Cc1ccc2cc(CNc3ccccc3)c(=O)n(CC(=O)Nc3ccccc3C)c2c1`, the inhibition is 84.2% (active). On to `Cc1cc2nc(Cc3ccccc3)cc(=O)n2[nH]1`, for which the inhibition is -11.5% (inactive). In the case of `COc1ccc(C(=O)NCC(=O)Nc2nc3ccccc3[nH]2)c(C)c1`, the inhibition is 46.9% (active). On to `Cc1ccc2[nH]c3c(=O)n(Cc4ccccn4)cnc3c2c1`, for which the inhibition is 48.9% (active). Consider `Cc1cccc(-c2noc(Cc3nnc(-c4ccccc4)o3)n2)c1`, for which the inhibition was -20.8% (inactive). Take `COc1cc(Cn2cnc3c([nH]c4ccc(Br)cc43)c2=O)cc(OC)c1`: the inhibition was 26% (inactive). The figure for `O=C(NCCc1ccccc1)N1CC[C@@H]2CN(Cc3cccnc3)S(=O)(=O)[C@@H]2CC1` is -8.52% (inactive); for `Cc1ccc(CNC(=O)CC(c2ccccc2)c2ccccc2)cc1` it is 24.3% (inactive); for `Cc1nc(Nc2ncccn2)cc(C2CCCN2S(C)(=O)=O)n1` (stereo unspecified) it is 0.142% (inactive).

`CNc1nc(C2CCCN(C)C2)nc2c1CCN(C(=O)Cc1c[nH]c3ccccc13)C2` (stereo unspecified): the inhibition is -1.33% (inactive). As for `CC1CCc2c(sc(NC(=O)c3cc(-c4ccccc4)nc4ccccc34)c2C(N)=O)C1` (stereo unspecified), the inhibition was 4.55% (inactive). Take `CN(CC(=O)Nc1cccc(C(F)(F)F)c1)Cc1nc2ccccc2c(=O)[nH]1`: the inhibition is -13.9% (inactive).

Take `CS(=O)(=O)Nc1cccc(C#CCN)c1`: the inhibition was -24.2% (inactive). As to `CN1Cc2c(C(=O)NCC3CCCO3)ncn2-c2ccccc2S1(=O)=O` (stereo unspecified), the inhibition was -13.6% (inactive). Consider `Cc1ccc(CC(=O)N2CCN(C(=O)c3cc(-c4ccccn4)n[nH]3)CC2)cc1`, for which the inhibition was -21.8% (inactive).

Regarding `Nn1c(SCC(=O)Nc2ccccc2F)nnc1-c1n[nH]c2c1CCC2`, the inhibition is 41.7% (active). On to `Cc1ccc(-c2cc(=O)[nH]c(NCc3ccccc3)n2)cc1`, for which the inhibition is -6.42% (inactive). Take `Cc1sc(NC(=O)CS(=O)(=O)c2ccc(F)cc2)c(C(N)=O)c1C`: the inhibition is -84% (inactive).

In the case of `COc1ccc(NC(=O)C2=C(C)Nc3ncnn3C2c2cccc(OCc3ccc(F)cc3)c2)c(OC)c1` (stereo unspecified), the inhibition was 51.9% (active).

Consider `COc1ccccc1C(=O)Nc1cccn2nc(C3CCC3)nc12`, for which the inhibition is 2.42% (inactive).

Turning to `CSc1ncnc2c1sc1nc(-c3ccccc3)c3c(c12)CC(C)(C)OC3`, the inhibition is 3.2% (inactive). Then `N#Cc1ccc(Oc2ncnc3ccccc23)cc1`, with 4.86% (inactive); and `COc1ccc(Cn2cc(-c3nc(C4CC4)no3)ccc2=O)cc1F`, with -5.47% (inactive); and `O=C(NCc1ccco1)c1ccc2c(=O)nc3c(-c4ccc(F)cc4)n[nH]n3c2c1`, with 11.8% (inactive).
